From PubChem BioAssay
ADAM10 inh = inhibitors of human ADAM10; recombinant ADAM10, EDANS/DABCYL FRET peptide cleavage, 3 h; hit rate 0.62% among 370,000; inhibition, % at 7 µM;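 active means inhibition above a per-campaign cutoff equal to the mean of compounds falling between control-based bounds plus 3 SD, cut at about 20% in these data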
KLK7 zymogen act = activators of human kallikrein-7 zymogen; P49862; purified proKLK7, EDANS-DABCYL substrate fluorescence; 100% is mature enzyme control, 0% vehicle; activation, % at 7 µM; hit rate 0.9% among 370,000; AID 652039;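 active means activation above the mean of all tested compounds plus 3 SD, computed per campaign excluding outliers beyond control limits, cut at about 13% in these data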
PLCg1 inh = PLC-gamma1 (human) inhibition, primary screen; inhibition, % at 12.2 µM; purified PLC-gamma1, fluorogenic substrate, fluorescence; P19174; hit rate 0.84% among 370,000; AID 720700; in the data active means inhibition above about 9.5%
Target sequence (P19174 whole entry, looked up): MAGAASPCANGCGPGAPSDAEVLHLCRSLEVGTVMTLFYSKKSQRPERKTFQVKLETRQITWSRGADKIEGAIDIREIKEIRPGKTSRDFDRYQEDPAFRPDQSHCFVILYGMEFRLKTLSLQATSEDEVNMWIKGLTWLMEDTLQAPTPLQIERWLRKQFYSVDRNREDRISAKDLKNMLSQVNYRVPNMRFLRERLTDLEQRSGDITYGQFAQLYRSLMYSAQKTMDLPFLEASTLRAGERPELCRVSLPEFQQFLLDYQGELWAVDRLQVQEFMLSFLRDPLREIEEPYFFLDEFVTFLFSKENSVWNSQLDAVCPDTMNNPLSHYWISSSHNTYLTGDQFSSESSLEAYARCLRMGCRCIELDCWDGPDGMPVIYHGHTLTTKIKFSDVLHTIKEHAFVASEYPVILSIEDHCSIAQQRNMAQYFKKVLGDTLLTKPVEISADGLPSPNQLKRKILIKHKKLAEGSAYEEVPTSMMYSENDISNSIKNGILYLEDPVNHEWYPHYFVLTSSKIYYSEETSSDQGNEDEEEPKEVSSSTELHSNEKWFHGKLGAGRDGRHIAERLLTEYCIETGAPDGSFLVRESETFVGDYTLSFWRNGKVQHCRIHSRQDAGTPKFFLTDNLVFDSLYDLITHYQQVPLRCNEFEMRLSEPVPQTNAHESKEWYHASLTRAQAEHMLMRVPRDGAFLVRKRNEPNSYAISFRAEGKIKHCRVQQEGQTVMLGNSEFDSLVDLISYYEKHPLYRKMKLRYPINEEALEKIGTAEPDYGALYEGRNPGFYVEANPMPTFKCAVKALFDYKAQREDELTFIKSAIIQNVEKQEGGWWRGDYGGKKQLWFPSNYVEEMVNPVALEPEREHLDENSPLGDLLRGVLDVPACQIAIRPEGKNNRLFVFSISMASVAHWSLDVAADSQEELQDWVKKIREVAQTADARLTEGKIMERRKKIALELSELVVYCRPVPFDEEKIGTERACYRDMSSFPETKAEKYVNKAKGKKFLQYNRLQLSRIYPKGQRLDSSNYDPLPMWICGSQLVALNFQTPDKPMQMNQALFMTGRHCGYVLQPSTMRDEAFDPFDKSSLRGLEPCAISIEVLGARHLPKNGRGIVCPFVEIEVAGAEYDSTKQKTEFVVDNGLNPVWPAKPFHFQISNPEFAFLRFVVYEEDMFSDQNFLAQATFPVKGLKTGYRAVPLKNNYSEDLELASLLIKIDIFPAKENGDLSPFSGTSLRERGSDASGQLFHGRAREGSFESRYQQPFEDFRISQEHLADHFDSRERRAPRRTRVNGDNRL
sPLA2-III inh = Blocks human group III sPLA2 activity. Q9NZ20. QFRET BODIPY PC-A2 liposome hydrolysis, fluorescence. inhibition, % at 12.2 µM. hit rate 0.56% among 370,000;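 active means inhibition above mean plus 3 SD of compounds lying within the high and low control bounds, cut at about 19% in these data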
PLC-beta3 inh = blocks human PLC-beta3 enzyme activity; Purified PLC-beta3, fluorogenic substrate, fluorescence; inhibition, % at 12.2 µM; hit rate 0.18% among 370,000; AID 720704; in the data active means inhibition above about 11%
ADAM17 inh = ADAM17 inhibition, QFRET primary screen; P78536; recombinant ADAM17, EDANS/DABCYL FRET peptide cleavage; inhibition, % at 6.95 µM; hit rate 0.83% among 370,000;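 active means inhibition above the mean of compounds lying between control limits plus 3 SD, set per campaign, cut at about 8.5% in these data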
KLK7 act conf = proKLK7 activation, confirmation; purified proKLK7, EDANS-DABCYL substrate fluorescence; scaled: vehicle 0, mature enzyme 100; shares compounds with KLK7 zymogen act; AID 686949; hit rate 68% among 3,200; activation, % at 7 µM;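 active means activation, as change over the incubation, above the mean of all tested compounds plus 3 SD, cut at about 13% in these data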
EDANS-DABCYL int = fluorescence interference counter-screen for KLK7 activators | shares compounds with KLK7 zymogen act | EDANS-DABCYL substrate fluorescence interference, no enzyme, 4 h; solvent 0%, active enzyme control 100% | activation, % at 7 µM | hit rate 80% among 3,200;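 active means activation above the all-compound mean plus 3 SD, ignoring values outside control-based bounds, cut at about 4.8% in these data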;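 further: value is the 4 h activation minus the activation read at time zero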
K7 EDANS ctr = EDANS fluorescence interference in dose response, no enzyme. EC50, µM. shares compounds with KLK7 zymogen act. EDANS-DABCYL peptide fluorescence interference. hit rate 20% among 250. AID 720493;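 active means compounds that raise the fluorescence signal in this interference counterscreen, with EC50 at or below 10 µM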;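 further: intact quenched peptide substrate alone read at 355 nm excitation and 520 nm emission; signal is fluorescence gain from T0 to T4 after four hours at room temperature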
Of the large screens only hits and unclear results are named; the others gave an inactive call (follow-up assays come after a bar, where shown). Hits are enriched below; roughly 3.4% of the tested compounds scored in any of these assays.

Cc1cccn2c(=O)c3cc(C(=O)NCCN4CCOCC4)c(=N)n(CCN4CCOCC4)c3nc12	none
COc1ccc(CC(=O)N2CCc3cc(OC)c(OC)cc3C2O)cc1OC (stereo not given)	KLK7 zymogen act 14 | KLK7 act conf inactive | EDANS-DABCYL int 4.1
CCN1CCN(c2cc(C)c3cc(NC(=O)c4ccc(C)c(C)c4)ccc3n2)CC1	KLK7 zymogen act 29 | KLK7 act conf 30 | EDANS-DABCYL int 24 | K7 EDANS ctr inactive
CCC[C@H]1[C@@H](NC(=O)C2CCCCC2)CC[C@@]23CCCN2C(=O)CCC[C@@H]13	none (no result: KLK7 zymogen act)
Cc1ccc(S(=O)(=O)N2CCCc3nc(-c4ccccc4)ccc32)cc1	none
COc1ccc(S(=O)(=O)NCCc2cn3nc(C)c(C)nc3n2)cc1F	KLK7 zymogen act 20 | KLK7 act conf 73 | EDANS-DABCYL int 81
O=C(Oc1ccc2c3c(c(=O)oc2c1)CCCC3)c1ccco1	KLK7 zymogen act 295 | KLK7 act conf 639 | EDANS-DABCYL int 631
COCCCn1c(C(=O)N2CCOCC2)cc2c(=O)n3cccc(C)c3nc21	KLK7 zymogen act 19 | KLK7 act conf 17 | EDANS-DABCYL int 18
C[C@@H]1ON(C)[C@H]2C[C@H]3c4[nH]c5c(-c6ccccc6)cccc5c4CCN3C[C@@H]12	none
CCOC(=O)CSc1ccc(-c2nc3cc(C)c(C)cc3[nH]2)cn1	none
Cc1cc(C)c(S(=O)(=O)NCc2ccccn2)cc1C	none
COC(=O)C(C)Oc1ccc2c3c(c(=O)oc2c1)CCCCC3 (stereo not given)	KLK7 zymogen act 25 | KLK7 act conf inactive | EDANS-DABCYL int inactive
COc1ccc(CNC(=O)c2c(N)n(CCCN3CCOCC3)c3nc4ccccc4nc23)cc1	none
CCOC(=O)Cc1c(C)c2c(O)cc(O)cc2oc1=O	KLK7 zymogen act 76 | KLK7 act conf 62 | EDANS-DABCYL int 64
Cc1c(C)c2c(OCC(=O)N3CCC(O)CC3)cc3c(c2oc1=O)CCC(C)(C)O3	KLK7 zymogen act 42 | KLK7 act conf 69 | EDANS-DABCYL int 73
Oc1cccc2c(NC(=S)Nc3ccc(SC(F)F)cc3)cccc12	none
O=C(N[C@@H](Cc1cccnc1)C(=O)N1CCC[C@H]1C(=O)NCc1ccccc1)c1ccc(Cl)c(Cl)c1	none
O=C(N/N=C/c1cccs1)C1CC(=O)N(c2ccccc2)C1 (stereo not given)	none
COC(=O)C1=CNC=C(C(=O)OC)C1c1ccc(Cl)cc1	KLK7 zymogen act 14.1 | KLK7 act conf 81.0 | EDANS-DABCYL int 79.6
C=CCN1[C@@H](CC(C)C)COc2cccc(N3CCSCC3)c2S1(=O)=O	none
CCN(CC)CCCNc1oc(-c2cccc(Cl)c2)nc1C#N	KLK7 zymogen act 41 | KLK7 act conf inactive | EDANS-DABCYL int 18
CC(=O)Nc1ccc(S(=O)(=O)NCCc2cn3nc(C)c(C)nc3n2)cc1	KLK7 zymogen act 16 | KLK7 act conf 62 | EDANS-DABCYL int 55
CN(C)CCNS(=O)(=O)c1ccc2c3c(cccc13)C(=O)N2	KLK7 zymogen act 155 | KLK7 act conf 68 | EDANS-DABCYL int 57 | K7 EDANS ctr 2.1
O=C(c1ccco1)N1CCN(Cc2cccc3ccccc23)CC1	none
CCN(CC)C(=O)c1ccc2c(c1)nnn2C	KLK7 zymogen act 16.1 | KLK7 act conf inactive | EDANS-DABCYL int inactive
O=C(c1ccncc1)N1CC[C@H]2[C@H](CCCN2Cc2cc(F)cc(F)c2)C1	none
Cc1ccc(-c2nc(C#N)c(NCCN3CCCCC3)o2)cc1	KLK7 zymogen act 17 | KLK7 act conf inactive | EDANS-DABCYL int 7.2
COc1ccc(OC)c(/C=C/C(=O)OCC(=O)N2C(C)CCCC2C)c1 (stereo not given)	KLK7 zymogen act 12.9 | KLK7 act conf 12.9 | EDANS-DABCYL int 14.6
N/C(=N\OC(=O)c1ccc(Cl)cc1Cl)c1ccncc1	none
CCCCNS(=O)(=O)/C=C/c1cc2c(cc1CNC(=O)OC(C)(C)C)OCO2	none
CCOC(=O)c1cc2c(=O)n3ccccc3nc2n(C(C)C)c1=NC(=O)c1ccco1	KLK7 zymogen act 43.8 | KLK7 act conf 59.1 | EDANS-DABCYL int 51.1
CC1(C)C2CCC1(C)C(OC(=O)C[n+]1ccccc1N)C2 (stereo not given)	KLK7 zymogen act 52 | KLK7 act conf 99 | EDANS-DABCYL int 100
COC(=O)C1CN(Cc2cn(Cc3ccc(C)cc3)nn2)CCS(=O)(=O)N1Cc1ccc(Cl)cc1 (stereo not given)	none
Cc1ccc(C23OCCN2CCn2nc4ccccc4c23)cc1 (stereo not given)	KLK7 zymogen act 44 | KLK7 act conf inactive | EDANS-DABCYL int inactive
O=C1c2ccccc2NC(c2cccnc2)N1c1ccccc1F (stereo not given)	KLK7 zymogen act 23 | KLK7 act conf 40 | EDANS-DABCYL int 32
CCC(=O)c1ccc(OCC(=O)NCCC2=CCCCC2)c(OC)c1	none
O=C(c1ccco1)N1CCN(Cc2cc(=O)oc3cc(O)ccc23)CC1	KLK7 zymogen act 90.2 | KLK7 act conf 56.8 | EDANS-DABCYL int 68.1
CCOC(=O)c1c(NC(=O)COC(=O)c2nccnc2N)sc(C(=O)N(C)C)c1C	KLK7 zymogen act 43 | KLK7 act conf 42 | EDANS-DABCYL int 46
C[C@H]1C(c2ccccc2F)O[C@]2(C[C@H](O)c3ccccc3O2)C[C@@H]1O (stereo not given in full)	none
Cc1ccc(C(=O)N2CCc3cc4c(cc3C2C)OCCCO4)cc1 (stereo not given)	KLK7 zymogen act 13 | KLK7 act conf inactive | EDANS-DABCYL int 6.7
N#Cc1c(N)n(-c2ccc(C(=O)O)cc2)c2nc3ccccc3nc12	KLK7 zymogen act 68.6 | KLK7 act conf 78.7 | EDANS-DABCYL int 78.7
CCn1c(SCC(=O)NNC(=S)Nc2ccc(C)cc2)nnc1-c1ccc(Cl)cc1	none
CNC(=O)NC(=O)C(C)OC(=O)c1c2c(nc3ccccc13)/C(=C/c1cccs1)CC2 (stereo not given)	KLK7 zymogen act 50 | KLK7 act conf 85 | EDANS-DABCYL int 73
COc1ccc(CN([C@H](C)CO)S(=O)(=O)N(Cc2ccccc2)[C@H](CO)C(C)C)cc1	none
CN(Cc1cnc2nc(N)nc(N)c2n1)c1ccc(C(=O)NC(CCC(=O)O)C(=O)O)c2ccccc12 (stereo not given)	KLK7 zymogen act 19 | KLK7 act conf inactive | EDANS-DABCYL int inactive
